Shiga toxin inh: inhibitors of Shiga toxin in Vero cells; inhibition, % at 38.7 µM; Vero cells, Shiga toxin protein synthesis inhibition reporter; 9.2% of 290,000 active; in the data active = inhibition mostly above about 28%, no sharp cut-off; inactive = mostly below about 43%
LASV entry inh: blocks Lassa virus binding to or entry into cells; Lassa virus pseudotype entry inhibition, cell reporter; Potency, µM (series often up to 37.9 µM), most hits filed as inhibitors; 1.2% of 300,000 active; calls by dose curve; tested in HEK293 cells; also: nearly all actives have a fitted effect of over 50% in size
Marburg entry inh: Marburg virus entry inhibition | Marburg virus pseudotyped entry inhibition, cell reporter | Potency, µM (series often up to 37.8 µM), most hits filed as inhibitors | 1.8% of 300,000 active | AID 540276; calls by dose curve; tested in HEK293 cells
AMA1-RON2 inh: inhibitors of Plasmodium falciparum AMA1-RON2 interaction | AID 720542 | 0.2% of 360,000 active | AlphaScreen AMA1-biotinylated RON2 peptide binding | Potency, µM (top dose mostly 58.2 µM), usual class: inhibitors; active = well fitted inhibition curve with a large enough effect; inconclusive = small, poorly fitted or top-dose-only effect; inactive = no such curve, though single readings can be large or run the other way; also: nearly all actives have a fitted effect of over 45% in size
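AMA1 (3D7) with his tag at 25 nM final met compounds first, then biotinylated RON2 peptide at 25 nM; detection used donor plus acceptor beads, 10 µg/mL apiece, read by AlphaScreen after 30 min at room temperature.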
CHX counter: counter-screen hit for Shiga toxin inhibitors, cycloheximide. cell reporter, cycloheximide protein synthesis inhibition counterscreen. max response, %. 12% of 300,000 active; in the data active = max response mostly above about 13%, no sharp cut-off; inactive = mostly below about 14%; also: read at 38.3 µM for the half of the compounds with a filed dose
Large screens that a line does not name were inactive; ! = not confirmed by another sample. The entries come from a sample that favours hits as a whole.

Cc1cccc(NC(=O)c2ccc(COc3ccc4ccccc4c3)o2)n1	none (no result: LASV entry inh, Marburg entry inh)
C=CCc1c(C)nc2ccc(C(=O)OCC)cc2c1Cl	Shiga toxin inh 41, LASV entry inh inconclusive, Marburg entry inh inconclusive
O=S(=O)(c1ccc(Cl)c(C(F)(F)F)c1)N1CCN(CC(O)COCC2CCCO2)CC1 (centres undefined)	CHX counter 32
COc1ccc(CNCC(O)(c2ccccc2)c2ccc(F)cc2)cc1 (centres undefined)	Marburg entry inh 11µM
CC(=O)Nc1ccccc1C(=O)OCc1ccccc1F	CHX counter 29
Cc1ccc(SCC(=O)N2CCOCC2)cc1	Shiga toxin inh 35, Marburg entry inh inconclusive, CHX counter 23
Cc1c(OCC(F)(F)F)ccnc1CS(=O)c1nc2ccccc2[nH]1 (centres undefined)	Shiga toxin inh 116!, LASV entry inh inconclusive, Marburg entry inh inconclusive, CHX counter 27
O=C(Nc1ccc(Cl)c(Cl)c1)c1cccnc1	CHX counter 35 (no result: Shiga toxin inh, LASV entry inh, Marburg entry inh)
COc1ccccc1C(=O)N(CCC1CCCN1C)c1nc2ccccc2s1 (centres undefined)	LASV entry inh inconclusive, Marburg entry inh inconclusive, CHX counter 26
COc1ccc(NC(=O)c2cc(-c3ccc(C)cc3)on2)cc1OC	none
O=C(Nc1ccc2oc(-c3ccc(Cl)c(Cl)c3)nc2c1)c1ncn[nH]1	LASV entry inh inconclusive, Marburg entry inh inconclusive, CHX counter 27
COc1ccc(-c2nc(CN3CCN(c4ncnc5ccccc45)CC3)c(C)o2)c(OC)c1	LASV entry inh inconclusive, Marburg entry inh 14.6µM
COCCN(CCOC)S(=O)(=O)c1ccc(C(=O)Nc2nc(C)c(C(C)=O)s2)cc1	none
C[C@@H](C(=O)N1CCN(Cc2ccc3c(c2)OCO3)CC1)n1nnc2ccccc2c1=O	none
O=C(Nc1ccc(Cl)cn1)Nc1ccccc1F	Shiga toxin inh 53, Marburg entry inh inconclusive
CCC(C)Sc1oc(-c2ccco2)nc1S(=O)(=O)c1ccc(Cl)cc1 (centres undefined)	none (no result: Shiga toxin inh, AMA1-RON2 inh, CHX counter)
CC(=O)Nc1ccc(NC(=O)CC(C)n2ccnc2)cc1 (centres undefined)	none
Cc1c(-c2ccccc2)n[nH]c1C(=O)NN	Shiga toxin inh 97, CHX counter 43
CNc1c([N+](=O)[O-])cnn1-c1ccccc1Cl	CHX counter 15.3
Cc1ccc(NC(=O)C2=NNC(=O)CC2)cc1F	Shiga toxin inh 60, Marburg entry inh inconclusive, CHX counter 35
COc1ccc(C(=O)Nc2cccc(-c3nnc(-c4ccco4)o3)c2)cc1	Marburg entry inh inconclusive, CHX counter 31
O=C(NCc1cccnc1)c1ccc(NC(=O)c2ccco2)cc1	Marburg entry inh inconclusive
CCOC(=O)c1c(C)oc2c1cc(NS(=O)(=O)c1ccc(C)cc1)c1ccccc12	none (no result: Shiga toxin inh, Marburg entry inh, AMA1-RON2 inh, CHX counter)
CCOCc1nnc(NC(=O)c2ccc(OC)cc2)s1	Shiga toxin inh 48, CHX counter 22
C/C(=N\NC(=S)NCc1ccccc1)c1ccc2ccccc2c1	LASV entry inh 2.3µM, Marburg entry inh inconclusive
O=c1cc(Nc2ccc3c(c2)OCCO3)[nH]c(=O)n1-c1ccc(Br)cc1	LASV entry inh inconclusive, Marburg entry inh inconclusive
CCN(CC)c1ccc(/C=N/NC(=O)c2ccco2)cc1	Shiga toxin inh 53, LASV entry inh 4.5µM, Marburg entry inh 7.3µM, CHX counter 49
Cc1ccc2nc(CN3CCN(C(=O)Nc4cccc(C)c4C)CC3)oc2c1	none (no result: Shiga toxin inh, Marburg entry inh, AMA1-RON2 inh, CHX counter)
CCOC(=O)c1c(-c2ccccc2)nc2cc(C)ccn12	Shiga toxin inh 76, CHX counter 54
Nc1ccn(CC(=O)N[C@H](CO)Cc2c[nH]c3ccccc23)c(=O)n1	none (no result: Shiga toxin inh, LASV entry inh, Marburg entry inh, CHX counter)
CCN(Cc1ccccc1)Cc1c(O)ccc2c(=O)c(-c3ccccc3Cl)coc12	none (no result: Shiga toxin inh, AMA1-RON2 inh, CHX counter)
Cc1ccc(C)c(NC(=O)C(Sc2ncnc3ccccc23)c2ccccc2)c1 (centres undefined)	none
COc1cccc(-c2noc(-c3cccs3)n2)c1	Shiga toxin inh 54, LASV entry inh inconclusive, Marburg entry inh inconclusive, CHX counter 39
CSc1ncc(Cl)c(C(=O)Nc2nnc(SC)s2)n1	none
Cc1ccc(C(=O)COc2nc(C)nc3ccccc23)cc1	Shiga toxin inh 80, CHX counter 24
Cn1c(=O)oc2cc(S(=O)(=O)NCCC(=O)Nc3ccc4c(c3)OCCO4)ccc21	CHX counter 20
COCCOC(=O)c1[nH]c2c(c1C)C(=O)CC(c1ccccc1)C2 (centres undefined)	LASV entry inh inconclusive
c1ccc2c(c1)CCN(C1=Nc3cccc4cccc1c34)C2	Shiga toxin inh 49, LASV entry inh inconclusive, Marburg entry inh inconclusive, CHX counter 35
CN(c1ccc(C(=O)Nc2ccc(CC#N)cc2)cc1)S(C)(=O)=O	Shiga toxin inh 57.7 (no result: LASV entry inh, Marburg entry inh)
O=[N+]([O-])c1ccccc1C=NNc1ccccc1	Marburg entry inh inconclusive, AMA1-RON2 inh inconclusive (no result: Shiga toxin inh, CHX counter)
COc1ccc(C(=O)OCC(=O)Nc2sccc2C(N)=O)cc1OC	CHX counter 9.3
COc1cc(C=O)ccc1OCCOc1ccccc1[N+](=O)[O-]	Shiga toxin inh 85, LASV entry inh inconclusive, Marburg entry inh inconclusive, CHX counter 28
Cc1ccccc1OCC(=O)Nc1ccc2c(c1)C(=O)c1ccccc1C2=O	Shiga toxin inh 38, Marburg entry inh inconclusive, CHX counter 23
COc1cccc2c1-c1c(O)cccc1C2=O	none (no result: Shiga toxin inh, LASV entry inh, Marburg entry inh)
COc1ccc(-c2cc(C(F)(F)F)n3ncc(C(=O)Nc4c(C)n(C)n(-c5ccccc5)c4=O)c3n2)cc1	none (no result: LASV entry inh, Marburg entry inh, AMA1-RON2 inh)
O=C(Nc1ccc2c(c1)OCO2)c1noc2c1CCCCC2	Shiga toxin inh 100.8, LASV entry inh inconclusive, Marburg entry inh inconclusive, CHX counter 38.2
Cc1cccc(Nc2nc(N)c([N+](=O)[O-])c(NCc3ccco3)n2)c1	Marburg entry inh inconclusive
COc1cc(C=O)ccc1OCCCOc1ccccc1[N+](=O)[O-]	Shiga toxin inh 64, CHX counter 48
CCCCN(C)CCCNC(=O)c1cn(CC)c2ccc(S(=O)(=O)N3CCc4ccccc4C3)cc2c1=O	Marburg entry inh 5.6µM
O=C(Cc1ccc(Cl)cc1)c1c[nH]c(C(=O)NCc2cccnc2)c1	none (no result: LASV entry inh, Marburg entry inh)
CC(C)(C)c1ccc(-c2nc(C#N)c(NCc3cccnc3)o2)cc1	CHX counter 32
O=C(NC(=S)Nc1ccccn1)c1ccccc1	Shiga toxin inh 68.3, CHX counter 39.6 (no result: LASV entry inh, Marburg entry inh)
O=C(NC1CC(=O)N(c2ccccc2)C1)c1ccc(S(=O)(=O)N2CCCCC2)cc1 (centres undefined)	none (no result: Shiga toxin inh, Marburg entry inh, AMA1-RON2 inh, CHX counter)
O=C(NCCc1ccccc1O)c1cc2c(cc1[N+](=O)[O-])OCO2	none (no result: Shiga toxin inh, CHX counter)
CC(=O)c1ccc(NC(=O)c2cccc(N3C(=O)c4ccccc4C3=O)c2)cc1	none
COc1ccc(/C=C/S(=O)(=O)NCc2ccccc2)cc1OC	LASV entry inh inconclusive
Cc1ccc(CNC(=O)C(=O)NCC(c2ccc3c(c2)OCO3)N2CCOCC2)cc1 (centres undefined)	none (no result: Shiga toxin inh, Marburg entry inh, AMA1-RON2 inh, CHX counter)
COc1ccc(Nc2nc3ccccc3nc2NS(=O)(=O)c2ccc(Cl)cc2)cc1OC	none (no result: Shiga toxin inh, AMA1-RON2 inh, CHX counter)
CCOc1ccc(NC(=O)CN2C(=O)CSC(C)C2=O)cc1 (centres undefined)	Shiga toxin inh 113, CHX counter 41
Cc1ccc(NC(=O)/C=N/OCC(=O)NCc2ccccc2Cl)cc1	none (no result: LASV entry inh, Marburg entry inh)
CC1(C)Cc2nc3sc4c(SCC(=O)O)ncnc4c3cc2CO1	none (no result: LASV entry inh, Marburg entry inh)
COc1ccnc(CSC(N)=Nc2ccccc2C(F)(F)F)c1	Shiga toxin inh 22
Cc1ccc(C(=O)Oc2cccc(-n3cnnn3)c2)cc1	Shiga toxin inh 57, CHX counter 40
Cc1ccc(NC(=O)c2c(C)oc3c2C2=NCCN2C=N3)cc1F	none (no result: Shiga toxin inh, Marburg entry inh, AMA1-RON2 inh, CHX counter)

Source: PubChem BioAssay
